# According to PubChem BioAssay (NCATS):
# Records with an inconclusive call do not appear. Calls of active or inactive are those of the source. Calls come from the whole dose curve; as a rule, active = well fitted cell-killing curve with a large enough effect; inconclusive = small, poorly fitted or top-dose-only effect, or effect the other way; inactive = no such curve, though single readings can be large or run the other way.
# Test: Quantitative High-Throughput drug screen in 47 multiple myeloma cell lines against the NCATS MIPE library collection: Karpas620_DSMZ cell viability assay (AID 1918959); note: nearly all actives have a fitted effect of over 30% in size
# Details: Karpas620 myeloma viability, CellTiter-Glo ATP luminescence, 48 h; series mostly up to 45.8 µM; viability (% of DMSO): at the top concentration
# In short: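 We plated 500 myeloma cells per well, pinned in MIPE 4.0 compounds, and incubated for 48 hours at 37C. ATP was then quantified with CellTiter-Glo, with DMSO and media-only wells defining 100% and 0%.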
# Potency is the fitted concentration of half-maximal effect.
Compound,viability (% of DMSO),Potency
CC(Cc1ccc(O)c(O)c1)(NN)C(=O)O (configuration not stated),99.5% (inactive),–
CC(C)(O)CC[C@@H](O)[C@](C)(O)[C@H]1CC[C@@]2(O)C3=CC(=O)[C@@H]4C[C@@H](O)[C@@H](O)C[C@]4(C)[C@@H]3CC[C@]12C,98.8% (inactive),–
CCN(CC)CCCCNc1ncc2c(n1)N(C)C(=O)N(c1c(Cl)c(OC)cc(OC)c1Cl)C2,105% (inactive),–
Cc1cc(C(=O)NOCCO)c(Nc2ccc(I)cc2F)n(C)c1=O,–,5.9 nM (active)
CCCCCCCCCCCC(CC1OC(=O)C1CCCCCC)OC(=O)C(CC(C)C)NC=O (configuration not stated),102% (inactive),–
CN1C(C(=O)Nc2ccccn2)=C(O)c2sc(Cl)cc2S1(=O)=O,83% (inactive),–
O=C(Nc1cccc(Nc2ncc(Br)c(NCCc3cnc[nH]3)n2)c1)N1CCCC1,114% (inactive),–
CC(N[C@H]1CCCC[C@H]1NC(=O)c1ccc(Cl)cc1)c1cccc2ccccc12 (some centres not stated),–,132 nM (active)
O=c1[nH]c(=O)n([C@H]2C[C@@H](O)[C@@H](CO)O2)cc1C=CBr,115% (inactive),–
CC1(C)[C@H](O[C@H]2O[C@H](C(=O)O)[C@@H](O)[C@H](O)[C@H]2O[C@@H]2O[C@H](C(=O)O)[C@@H](O)[C@H](O)[C@H]2O)CC[C@@]2(C)[C@H]1CC[C@]1(C)[C@H]2C(=O)C=C2[C@H]3C[C@@](C)(C(=O)O)CC[C@]3(C)CC[C@]21C,124% (inactive),–
C=C1CCC2[C@](C)(CO)C(O)CC[C@]2(C)C1CC=C1C(=O)OCC1O (some centres not stated),108% [at 92.2 µM] (inactive),–
Cn1cc(C=CC(=O)c2cccc(F)c2)cc1C=CC(=O)NO,–,13200 nM (active)
CC(Oc1ccc(O)cc1)(P(=O)(O)O)P(=O)(O)O,97.1% (inactive),–
COc1ccc(S(=O)(=O)Nc2cc(-c3c(O)ccc4ccccc34)c(O)c3ccccc23)cc1,–,1660 nM (active)
CC(C(C)N1CC(=O)NC(=O)C1)N1CC(=O)NC(=O)C1 (configuration not stated),113% (inactive),–
Nc1cccc2c1C(=O)N(C1CCC(=O)NC1=O)C2=O (configuration not stated),–,20.9 nM (active)
C#CCC(Cc1cnc2nc(N)nc(N)c2n1)c1ccc(C(=O)N[C@@H](CCC(=O)O)C(=O)O)cc1 (some centres not stated),107% (inactive),–
Cc1[nH]c(C=C2C(=O)Nc3ccccc32)c(C)c1CCC(=O)O,–,18700 nM (active)
Cc1cn([C@@H]2O[C@H](CO)[C@@H](O)[C@H]2F)c(=O)[nH]c1=O,103% (inactive),–
COC(=O)C=CC(=O)OC,102% (inactive),–
NC(=O)c1cccc(-c2cccc(OC(=O)NC3CCCCC3)c2)c1,138% (inactive),–
CCCCCCCCCCCCCCCC(=O)OC[C@@H](NC(=O)C(Cl)Cl)[C@H](O)c1ccc([N+](=O)[O-])cc1,116% (inactive),–
COc1cc(C(=O)NC2CCN(C)CC2)ccc1Nc1ncc2c(n1)N(C1CCCC1)CCC(=O)N2C(C)C,–,23500 nM (active)
C=C[C@@H]1CN2CCC1C[C@H]2[C@H](O)c1ccnc2ccc(OC)cc12 (some centres not stated),96.4% (inactive),–
C#C[C@]1(O)CC[C@@H]2[C@@H]3CCC4=CC(=O)CC[C@@H]4[C@H]3CC[C@@]21CC,105% (inactive),–
COc1ccc(CCC(=O)c2c(O)cc(O[C@@H]3O[C@H](CO)[C@@H](O)[C@H](O)[C@@H]3O[C@@H]3O[C@@H](C)[C@H](O)[C@@H](O)[C@@H]3O)cc2O)cc1O,106% (inactive),–
CC(C)NC[C@@H](C(=O)N1CCN(c2ncnc3c2[C@H](C)C[C@H]3O)CC1)c1ccc(Cl)cc1,–,4180 nM (active)
